Test results taken from PubChem BioAssay (NCATS).
Results filed as inconclusive are left out. A number with no mark means an inactive call. Calls come from the whole dose curve; as a rule, active = well fitted curve in the direction sought with a large enough effect; inconclusive = small, poorly fitted or top-dose-only effect, or another doubt; inactive = no such curve, though single readings can be large or run the other way.

What follows are compounds tested against Metallo-beta-lactamase type 2 (Klebsiella pneumoniae) (UniProt C7C422) (assay: qHTS to identify inhibitors of the New Delhi Metallo-beta-lactamase (NDM): assay validation screen against the NCATS LOPAC Collection (AID 1794843)). Conditions: NDM-1 enzyme, nitrocefin hydrolysis, absorbance 485 nm; series mostly up to 38.4 µM; activity change, negative = inhibition: at the top concentration.
Procedure, shortened: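 Absorbance at 485 nm from nitrocefin turnover (50 uM solution added), read at plateau, gives the read-out. Compounds in DMSO were incubated first with 2 nM final NDM-1 in pH 7.0 HEPES buffer containing 1 uM ZnSO4 and 0.01% Tween20.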
% is set by controls: 0 for no effect and ±100 for the full control effect.

Chain of Metallo-beta-lactamase type 2 (Klebsiella pneumoniae) (C7C422 whole entry, looked up): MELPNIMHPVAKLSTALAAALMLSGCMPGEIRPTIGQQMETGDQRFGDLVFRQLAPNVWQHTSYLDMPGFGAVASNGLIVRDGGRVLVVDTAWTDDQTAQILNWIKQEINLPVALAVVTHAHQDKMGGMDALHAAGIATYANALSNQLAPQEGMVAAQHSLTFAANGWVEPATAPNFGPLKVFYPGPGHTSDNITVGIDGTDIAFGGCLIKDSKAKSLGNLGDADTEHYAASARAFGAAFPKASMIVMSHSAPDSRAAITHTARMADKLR

| SMILES | activity change, negative = inhibition [%] |
| --- | --- |
| Cc1cc(NC(=O)Nc2ccc3c(ccn3C)c2)sn1 | 0.886 |
| O=C(CCSCc1ccco1)NNC(=O)N1Cc2ccccc2Oc2ccc(Cl)cc21 | -3.91 |
| CN(C)CCC(c1ccc(Cl)cc1)c1ccccn1 (stereo not drawn) | -0.0151 |
| Brc1cc2c(cc1[C@H]1Nc3ccccc3[C@H]3C=CC[C@H]31)OCO2 | 11.7 |
| Nc1nc2ccc(Cl)cc2n2c(-c3ccccc3)nnc12 | -1.49 |
| O=[N+]([O-])c1ccc2c(c1)S(=O)(=O)C=C2 | -3.08 |
| O=P(O)(O)C(Cl)(Cl)P(=O)(O)O | -11.8 |
| COc1cc2c(CCNC(C)=O)c[nH]c2cc1Cl | 5.01 |
| OCC1O[C@H](O)C(Cl)C(O)C1O (stereo partly drawn) | 0.16 |
| CC(C)Cc1ccc([C@H](C)C(=O)O)cc1 | 10.3 |
| O=C(O)CCCC[C@@H]1CCSS1 | -4.38 |
| Nc1ccn([C@@H]2O[C@H](CO)[C@@H](O)[C@@H]2O)c(=O)n1 | -5.14 |
| COc1ccc(-c2cc(=O)c3c(O)c(OC)c(OC)cc3o2)cc1O | 3.73 |
| Nc1nc(Cl)nc2c1ncn2[C@@H]1O[C@H](CO)[C@@H](O)[C@H]1O | -7.12 |
| CCCCCCCC/C=C\CCCCCCCC(=O)NCCO | 1.58 |
| NCCCS(=O)(=O)O | -0.968 |
| S=C(S)OC1CC2CC1C1CCCC21 (stereo not drawn) | -0.91 |
| OC[C@H]1O[C@@H](n2cnc3c(NC4CCCC4)ncnc32)[C@H](O)[C@@H]1O | 2.41 |
| OC[C@H]1O[C@@H](n2cnc3c(NC4CCCCC4)ncnc32)[C@H](O)[C@@H]1O | 10.7 |

| SMILES | activity change, negative = inhibition [%] |
| --- | --- |
| Clc1ccc(N2CCN(Cc3cc4ccccn4n3)CC2)cc1 | 0.495 |
| COc1ccc2c(c1)CCC1C2CC[C@@]2(C)C1CC[C@@H]2NCCCCCCN1C(=O)CCC1=O (stereo partly drawn) | -6.01 |
| Nc1nc(Nc2ccccc2)nc2c1ncn2[C@@H]1O[C@H](CO)[C@@H](O)[C@H]1O | -4.88 |
| COc1cccc(OC)c1OCCNCC1COc2ccccc2O1 (stereo not drawn) | 3.86 |
| NCCSSCCN | -5.54 |
| N[C@H](CCCP(=O)(O)O)C(=O)O | 8.46 |
| Cc1ccc(S(=O)(=O)/C=C/C#N)cc1 | -3.61 |
| Fc1cccc(/C=N/N=C/c2cccc(F)c2)c1 | 7.32 |
| COCCOc1cc2nc[nH]c(=O)c2cc1OCCOC | -2.75 |
| CNC(=O)[C@H]1O[C@@H](n2cnc3c(NCc4cccc(I)c4)ncnc32)[C@H](O)[C@@H]1O | -0.841 |
| O=C(NOCC1CC1)c1cc(Br)c(F)c(F)c1Nc1ccc(I)cc1Cl | -5.91 |
| O=c1[nH]c2cc([N+](=O)[O-])c([N+](=O)[O-])cc2[nH]c1=O | 8.09 |
| CC(=O)N[C@H](C(=O)O)C(C)(C)SN=O | -5.16 |
| O=c1[nH]c2cc(C(F)(F)F)ccc2n1-c1cc(C(F)(F)F)ccc1O | 2.82 |
| Nc1ncnc2c1ncn2[C@@H]1O[C@H](COP(=O)(O)OP(=O)(O)OP(=O)(O)OP(=O)(O)OC[C@@H]2O[C@H](n3cnc4c(N)ncnc43)[C@@H](O)[C@H]2O)[C@@H](O)[C@H]1O | -15.1 |
| O=C(CCCCCN1CCN(c2ccccc2-c2ccccc2)CC1)NC1CCCc2ccccc21 (stereo not drawn) | 2.69 |
| NC(N)=NC(=O)c1nc(Cl)c(N2CCCCCC2)nc1N | 1.34 |
| NCC1OC(O[C@H]2[C@H](O)[C@@H](OC3C(O)C(N)CC(N)C3OC3OC(CO)C(O)C(O)C3N)O[C@@H]2CO)C(N)C(O)C1O (stereo partly drawn) | -7.3 |
| O=C(CCc1ccncc1)NNC(=O)N1Cc2ccccc2Oc2ccc(Cl)cc21 | 1.02 |
